The AC50 is the concentration giving half of the maximal activity seen.

Assay [1] in a line: CCTE_Shafer_MEA_acute_spike_number: CCTE's Neural Acute Assay for Total Number of Spikes, Shafer Lab (AID 2284008).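 As to AC50: curve fitted for decrease in spike count so AC50 reflects inhibitors.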 The method in brief:
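Rat primary cortical neurons on 48-well MEA plates, DIV 13 or 15, at 37 C. 40 min baseline then 40 min with compound (0.03-40 uM); spikes detected at 8x rms noise, expressed as percent change from baseline.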

Assay [2] is described as follows: CCTE_Harrill_HTTr_Viability_MCF7: CCTE's 6-hour Cell Viability Assessment for the High-Throughput Transcriptomics (HTTr) Platform, in MCF-7 cells cultured in DMEM + 10% fetal bovine serum, Harrill Lab (AID 2284010). The method in brief: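 MCF-7 cells in DMEM + 10% FBS, 384-well, exposed 6 h to an eight-point dilution series. Membrane integrity scored by high-content imaging of propidium iodide exclusion; bidirectional fit versus DMSO.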

Assay [3] can be described thus: CCTE_Harrill_HTTr_Apoptosis_MCF7: CCTE's 6-hour Apoptosis Assessment for the High-Throughput Transcriptomics (HTTr) Platform, in MCF-7 cells cultured in DMEM + 10% fetal bovine serum, Harrill Lab (AID 2284011). The method in brief: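 MCF-7 cells in DMEM + 10% FBS exposed 6 h to chemicals over an eight-point dilution series. Caspase-3/7 activation imaged by high-content CellEvent Green staining; fitted bidirectionally versus DMSO.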

Assay [4] is described as follows: CCTE_Harrill_HTTr_CellCount_MCF7: CCTE's Cell Proliferation Assessment for the High-Throughput Transcriptomics (HTTr) Platform, Harrill Lab (AID 2284012; active = hit-call score of the fitted dose curve at least 0.9, where 1 is the maximum;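 also: cells exposed to compound for six hours; intended direction is loss of nuclei count meaning fewer cells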). The method, boiled down:
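MCF7 cells exposed 6 hours to an eight-point dilution series; Hoechst-stained nuclei counted by high-content imaging. Bidirectional curve fitting against DMSO baseline.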

Assay [5] can be described thus: CCTE_Shafer_MEA_acute_burst_number: CCTE's Neural Acute Assay for Single-Electrode Bursts, Shafer Lab (AID 2284013). The method in brief: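 Rat cortical cultures, DIV 13/15; 40 min baseline, then 40 min with compound 0.03-40 uM, 37 C. Spikes: 300-5000 Hz band-pass, threshold 8x rms noise. Readout = % change in single-electrode bursts vs baseline, loss-of-signal fit.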

Assay [6] is described as follows: CCTE_Shafer_MEA_acute_burst_duration_mean: CCTE's Neural Acute Assay for Mean Burst Duration, Shafer Lab (AID 2284014).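 Also: hits are decreases in mean burst duration relative to DMSO controls.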 The method in brief:
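Primary rat cortical neurons on 16-electrode MEA wells, treated on DIV 13 or 15 with compound (0.03-40 uM; ≥3 wells each). 40-min baseline and 40-min exposure recordings at 37 C; percent change in mean burst duration per well versus DMSO.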

Assay [7] is described as follows: CCTE_Shafer_MEA_acute_per_burst_spike_number_mean: CCTE's Neural Acute Assay for Average Number of Spikes Per Burst, Shafer Lab (AID 2284015).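 Also: hits are decreases in mean spikes per burst versus baseline.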 The method, boiled down:
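Rat primary cortical neurons on 48-well MEAs (DIV 13 or 15) were treated with 0.03-40 uM compound at 37 C. Mean spikes per burst over 40 min were recorded before and after exposure and expressed as percent change from baseline, relative to DMSO.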

The nature of assay [8]: CCTE_Shafer_MEA_acute_interburst_interval_mean: CCTE's Neural Acute Assay for Mean Interburst Interval, Shafer Lab (AID 2284016).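 Also: percent change of mean interburst interval versus each well's own pre-dose baseline; curves fitted for decrease in interburst interval relative to DMSO.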 The method, boiled down:
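Rat primary cortical neurons on 48-well MEAs at DIV 13 or 15 were exposed acutely to 0.03-40 uM. Spikes detected at 8x rms noise, 37 C. Mean interburst interval from 40 min recordings expressed as percent change from 40 min pre-treatment baseline.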

A short description of assay [9]: CCTE_Shafer_MEA_acute_burst_percentage_std: CCTE's Neural Acute Assay for Standard Deviation of Burst Percentage, Shafer Lab (AID 2284018).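 Also: fitted in the negative direction so actives lower burst percentage SD.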 The method in brief: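 Primary rat cortical neurons on 16-electrode MEA wells were recorded 40 min at baseline (DIV 13 or 15), then 40 min after compound (0.03-40 uM), at 37 C. Well value is SD across electrodes of spikes-in-bursts/total spikes; endpoint is percent change, DMSO-referenced.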

Assay [10] can be described thus: CCTE_Shafer_MEA_acute_per_network_burst_spike_number_mean: CCTE's Neural Acute Assay for Average Number of Spikes in a Network Burst, Shafer Lab (AID 2284019).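 As to AC50: curve fitted for loss of signal so actives reduce spikes per network burst.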 The method in brief:
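Primary rat cortical neurons on 16-electrode MEA wells, DIV 13 or 15, 37 C; 40-min baseline then 40-min recording with compound (0.03-40 uM). Spikes per network burst (total spikes/number of bursts) expressed as percent change from baseline, DMSO reference.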

Assay [11] can be described thus: CCTE_Shafer_MEA_acute_per_network_burst_spike_number_std: CCTE's Neural Acute Assay for Standard Deviation of Number of Spikes in a Network Burst, Shafer Lab (AID 2284020).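 Also: fitted for decrease in spike-number SD versus DMSO so actives lower it.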 The method, boiled down: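 Primary rat cortical neurons on 48-well MEAs (16 electrodes/well) recorded at DIV 13 or 15: 40-min baseline, then 40 min with compound (0.03-40 uM), 37 C. Value is percent change in SD of spikes per network burst, relative to DMSO.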

The nature of assay [12]: CCTE_Shafer_MEA_acute_per_network_burst_electrodes_number_mean: CCTE's Neural Acute Assay for Mean Number of Electrodes in a Network Burst, Shafer Lab (AID 2284021).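 Also: curves fitted for decreases only so hits reduce electrodes per burst.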 The method in brief: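 Rat primary cortical neurons on 48-well MEAs, DIV 13 or 15, were treated at 0.03-40 uM. Spikes were detected at 8x rms noise and recorded at 37 C. The mean electrodes per network burst in a 40 min exposure recording was expressed as percent change from a 40 min baseline.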

Assay [13] can be described thus: CCTE_Shafer_MEA_acute_network_burst_percentage: CCTE's Neural Acute Assay for Percentage of Network Bursts, Shafer Lab (AID 2284022).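 Also: curves fitted for loss so actives lower network burst percentage.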 The method, boiled down: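 Rat primary cortical neuron networks on 48-well MEA plates, DIV 13 or 15, treated acutely with compound (0.03-40 uM, at least three wells). Percent of spikes within network bursts compared between 40-min recordings before and during exposure at 37 C, expressed as percent change.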

Assay [14] is described as follows: CCTE_Shafer_MEA_acute_cross_correlation_HWHM: CCTE's Neural Acute Assay for Cross Correlation at Half Width at Half Maximum, Shafer Lab (AID 2284026).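 Also: percent change per well from pre-dose baseline in spike cross-correlogram half width; hits are a decrease in cross-correlogram half width relative to DMSO.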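 As to outcome: spontaneous network firing of rat primary cortical neurons on multiwell microelectrode arrays.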 The method, boiled down:
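Rat primary cortical neurons on 48-well MEA plates; 40-min baseline and 40-min post-exposure recordings at 37 C on DIV 13 or 15, compounds 0.03-40 uM. Spikes detected at 8x rms noise; percent change in cross-correlogram HWHM per well vs baseline.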

Assay [15] in a line: CCTE_Shafer_MEA_acute_synchrony_index: CCTE's Neural Acute Assay for Synchrony, Shafer Lab (AID 2284027).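 Also: network synchrony index of spontaneous spiking in primary rat cortical neurons on MEAs; fitted for loss of signal so actives lower synchrony relative to DMSO.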 The method in brief: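 Primary rat cortical neurons on 48-well MEAs, dosed at 0.03–40 uM on DIV 13 or 15. Spikes are recorded for 40 min at 37C before and after exposure, and synchrony index (0–1) is expressed as percent change from baseline per well.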
The nature of assay [16]: CCTE_Simmons_MITO_basal_resp_rate: CCTE's HepG2 Seahorse XF Respirometric Screening Assay at Basal Respiratory State, Simmons Lab (AID 2284001). The following applies: actives raise or lower the signal. The method, boiled down:
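HepG2 cells were given test chemicals at 7 concentrations, 125 nM to 100 uM final, and oxygen consumption rate was read every 6 min (3 min mix, 3 min measure) over 72 min. Basal-phase OCR was fitted bidirectionally against DMSO.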

Assay [17] can be described thus: CCTE_Simmons_MITO_inhib_resp_rate: CCTE's HepG2 Seahorse XF Respirometric Screening Assay at Inhibited Respiratory State [full ETC block], Simmons Lab (AID 2284006). The following applies: actives raise or lower the signal. The method in brief:
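HepG2 oxygen consumption was measured by Seahorse XF after compound, FCCP, then rotenone/antimycin A injections. Seven concentrations from 125 nM to 100 uM (final) were tested, with 6-min kinetic reads over 72 minutes. Inhibited-state OCR was fitted bidirectionally against DMSO.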

A short description of assay [18]: CCTE_Simmons_MITO_viability: CellTiter-Glo Viability Assessment for CCTE's HepG2 Seahorse XF Respirometric Screening Assay [post-hoc], Simmons Lab (AID 2284007; active = hit-call score of the fitted dose curve at least 0.9, where 1 is the maximum). The method, boiled down:
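HepG2 cells exposed 90 min to 7 concentrations from 125 nM to 100 uM final, then ATP measured by luciferase luminescence. Three biological replicates per concentration; DMSO vehicle; dichlone control at 10 nM–100 uM.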
Background: In ATP-based viability assays light output follows the ATP content of the culture.

Results filed as inconclusive are left out. Activity calls are given as the source filed them. The calls were made as follows, unless noted: active = hit-call score of the fitted dose curve at least 0.9, where 1 is the maximum; inactive = score below 0.9.

Take `ClC1=C(Cl)[C@]2(Cl)[C@@H]3[C@H]4C[C@H]([C@@H]5O[C@H]45)[C@@H]3[C@@]1(Cl)C2(Cl)Cl`: the AC50 in assay [1] is 1.38 µM (active); in [6], 1.05 µM (active); in assay [7], 0.494 µM (active); in assay [10], 0.358 µM (active); in [14], 0.0859 µM (active); in [15] it was 0.0248 µM (active). Further, the result in assay [2], in assay [3], in assay [4], in assay [5], in [8] and in [9] was inactive. Besides, the compound was classed as inactive in assay [11], in assay [12] and in assay [13].
As for `CC#Cc1cc(C)nc(Nc2ccccc2)n1`, the AC50 in assay [1] was 4.07 µM (active); in [5], 2.85 µM (active); in assay [7], 7.84 µM (active); in assay [8], 4.15 µM (active); in assay [9], 4.1 µM (active); in assay [10] it was 2.62 µM (active). Besides, the AC50 was 4.76 µM (active) in assay [11]; 2.57 µM (active) in assay [12]; 31 µM (active) in assay [13]; 5.98 µM (active) in [14]; 6.46 µM (active) in [15]. Besides, the result in [2], in assay [3], in [4] and in assay [6] was inactive.
Take `O=C(O)C(F)(F)C(F)(F)C(F)(F)C(F)(F)C(F)(F)F`: the call in assay [1], in assay [2], in assay [3], in [4], in assay [5] and in assay [6] was inactive. The call in [7], in [8], in assay [9], in assay [10], in assay [11] and in assay [12] was inactive. The call in assay [13], in assay [14] and in [15] was inactive.
For `O=C(NC(=O)c1c(F)cccc1F)Nc1cc(Cl)c(OC(F)(F)C(F)F)c(Cl)c1`, the result in assay [1], in assay [2], in assay [3], in assay [4], in assay [5] and in assay [6] was inactive. The compound was called inactive in assay [7], in assay [9], in [10], in assay [11], in [12] and in assay [14]. Also, the outcome in assay [15] was inactive. The AC50 in [8] and in assay [13] was 20 µM (active) throughout.
As to `N#Cc1ccc(N(CC(N)=O)CC(F)(F)F)cc1C(F)(F)F`, the compound was called inactive in [16], in [17], in assay [18], in [2] and in assay [3].
Consider `C[C@]12CCC(=O)C=C1CC[C@@H]1[C@@H]2CC[C@]2(C)C(=O)CC[C@@H]12`, for which, in assay [16], the AC50 is 38 µM (active). The compound was classed as inactive in assay [17] and in assay [18].
For the compound `Clc1ccc(C(Cl)(Cl)Cl)cc1`, the outcome in [1], in [2], in assay [3], in [4], in assay [5] and in [6] was inactive. For the same compound, the result in assay [7], in [8], in assay [9], in assay [10], in assay [11] and in [12] was inactive. Further, the outcome in assay [13], in assay [14] and in assay [15] was inactive.
For the compound `COS(=O)(=O)OC`, the result in assay [1], in [2], in assay [3], in assay [4], in [5] and in assay [6] was inactive. For the same compound, the compound was called inactive in [7], in assay [8], in assay [9], in assay [10], in assay [11] and in [12]. For the same compound, the compound was classed as inactive in assay [13], in assay [14] and in assay [15].
Take `NS(=O)(=O)C(F)(F)C(F)(F)C(F)(F)C(F)(F)C(F)(F)C(F)(F)C(F)(F)C(F)(F)F`: in assay [16], the AC50 is 34.9 µM (active). Further, the compound was classed as inactive in assay [17], in [18], in [2] and in assay [3].
`ClC1=C(Cl)[C@]2(Cl)[C@@H]3[C@@H](Cl)[C@H]4O[C@H]4[C@@H]3C1(Cl)C2(Cl)Cl`: the concentration at half-maximal activity (AC50) in assay [1] is 0.106 µM (active); in assay [5], 0.054 µM (active); in assay [10], 0.0709 µM (active); in [11], 0.248 µM (active); in [12] it was 0.0956 µM (active); in assay [13] it was 0.0884 µM (active). Moreover, the AC50 in assay [14] was 0.458 µM (active); in [15] it was 0.0952 µM (active). The result in assay [2], in assay [3], in assay [4], in assay [6], in assay [7] and in [8] was inactive. Besides, the compound was classed as inactive in [9].
As for `CCCCCCCCCc1ccc(O)cc1`, the AC50 in assay [1] is 9.9 µM (active); in [6], 20 µM (active); in assay [7], 11.1 µM (active); in assay [9], 33.7 µM (active); in assay [11] it was 9.3 µM (active); in assay [12], 20 µM (active). In addition, the AC50 in assay [13] was 31 µM (active); in [14] it was 20 µM (active); in assay [15], 20.9 µM (active). The result in assay [2], in assay [3], in [4], in assay [5], in assay [8] and in assay [10] was inactive.

The record behind these values is PubChem BioAssay (EPA / NIEHS).
